The structures appear in SMILES notation. In all, about 63,000 compounds went through this assay and about 1,100 (1.7%) were called active. Cut-off read from the data, not from the text of the source: active = cytotoxicity above about 50%; inactive = the rest. This excerpt belongs to a sample that is enriched for actives. Potency and affinity values are given separately.

Results on 63 molecules are retold here after PubChem BioAssay AID430 (Sanford-Burnham Center for Chemical Genomics, 2006).

This experiment is described as follows: HPDE-C7 pancreatic duct cell viability loss – fluorescence, HTS (AID 430).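 Note: cells exposed to compound for 48 hours before viability readout; 0% = vehicle and 100% = reference cytotoxic drug.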 The conditions noted are these: HPDE-C7 pancreatic duct cells viability, at 10 µM, hits give high values.
On to `Cc1[nH]c(=O)[nH]c(=O)c1NC(=O)CSc1ncccc1-c1nc2ccccc2[nH]1`, for which the cytotoxicity is 3% (inactive).

As to `CCOc1ccc(CN(CCO)CCO)cc1C(=O)OC`, the cytotoxicity is -17% (inactive).

Consider `Cn1c(=O)n(C)c2cc(NS(C)(=O)=O)ccc21`, for which the cytotoxicity is -29.4% (inactive).

In the case of `Cn1c(=O)c2c(-c3ccccc3)n(CCCN3CCOCC3)cc2n(C)c1=O`, the cytotoxicity was -14% (inactive).

On to `CCOC(=O)c1nc2ccccc2s1`, for which the cytotoxicity was -0.3% (inactive).

Consider `Cc1cc(C)c2c(CC(=O)NCc3ccco3)coc2c1`, for which the cytotoxicity is 4.1% (inactive).

Regarding `Cc1nc2sc(C(c3ccccc3)N3CCN(CCO)CC3)c(O)n2n1` (stereo not drawn), the cytotoxicity was -1.3% (inactive).

Take `Cc1ccc(OC(=O)CCC(=O)N2CCc3ccccc32)cc1`: the cytotoxicity is 4% (inactive).

For the molecule `O=C(Nc1ccc2nc(-c3ccccc3)oc2c1)c1ccco1`, the cytotoxicity was 68.7% (active).

With `COc1ccccc1NC(=O)c1nnn(Cc2ccccc2)c1NC(C)=O`, the cytotoxicity is 2.6% (inactive).

Turning to `CCOCCCNS(=O)(=O)c1ccc2c(c1)CCN2C(=O)CC`, the cytotoxicity was -23.1% (inactive).

On to `O=C(O)COc1ccc(C(=O)Cc2ccc3c(c2)OCCCO3)c(O)c1`, for which the cytotoxicity was -8.7% (inactive).

Take `COc1ccc(C(=O)O)cc1F`: the cytotoxicity is -2.5% (inactive).

Consider `CC(C)N1C(=O)CCC1C(=O)N1CCN(c2ccccn2)CC1` (stereo not drawn), for which the cytotoxicity was 9.8% (inactive).

Consider `O=C(Nc1nc(-c2cccnc2)cs1)c1ccc(S(=O)(=O)N2CCOCC2)cc1`, for which the cytotoxicity was -18.5% (inactive).

`Cc1cc(O)ccc1Nc1nc(-c2sc(N)nc2C)cs1`: the cytotoxicity was 1.6% (inactive).

Turning to `CC(=O)Nc1cccc(-c2nc3ccc(NC(C)=O)cc3[nH]2)c1`, the cytotoxicity is 9.5% (inactive).

As to `c1ccc(-c2csc(Nc3cccnc3)n2)nc1`, the cytotoxicity is 3.7% (inactive).

`CCCn1c(CNc2ccccc2O)nc2ccccc21`: the cytotoxicity is 14.5% (inactive).

`Cc1cccc(N2CCN(CCNC(=O)c3cc4c(s3)CS(=O)(=O)C4)CC2)c1C`: the cytotoxicity is -3.7% (inactive).

With `Cc1ccc(-c2cn3cccnc3n2)cc1NC(=O)c1c(-c2ccccc2Cl)noc1C`, the cytotoxicity was 40.2% (inactive).

Consider `C=CCn1c(SCCC(=O)O)nc2c1c(=O)n(C)c(=O)n2C`, for which the cytotoxicity is -15.6% (inactive).

On to `CCNc1nc(N2CCCCC2)nc(-n2nnc(C(=O)OCC)c2C)n1`, for which the cytotoxicity was -22.1% (inactive).

In the case of `c1ccc(-c2nc(NC3CC3)nc(-n3ccnc3)n2)cc1`, the cytotoxicity was 9.6% (inactive).

As to `C=C(C)COc1ccc(-c2ncncc2Oc2ccc(OC)cc2)c(O)c1`, the cytotoxicity was 1.9% (inactive).

As to `CCC1C(O)=C(c2ccccn2)C(=N)N1c1ccccc1` (stereo not drawn), the cytotoxicity is 0.3% (inactive).

For the molecule `C=CCN(CC=C)S(=O)(=O)c1ccc2nsnc2c1`, the cytotoxicity was -6.7% (inactive).

With `CCOC(=O)c1c(C)oc2c1c(/C=N/c1ccccn1)c(O)c1ccccc12`, the cytotoxicity is 1.4% (inactive).

Regarding `CCCSC1=C(C#N)C(c2ccccc2C)CC(=O)N1` (stereo not drawn), the cytotoxicity was 10.1% (inactive).

As to `O=C(Sc1nnnn1C1CCCCC1)c1cccs1`, the cytotoxicity is -11.4% (inactive).

Take `CCCCOC(=O)c1[nH]c2c(c1C)C(=O)CC(c1cc(OC)c(OC)c(OC)c1)C2` (stereo not drawn): the cytotoxicity was -7.3% (inactive).

In the case of `O=S1(=O)C=C(Sc2nc3ccccc3s2)c2ccccc21`, the cytotoxicity is 109% (active).

For the molecule `O=C(C1=C(O)C(=O)N(CCN2CCOCC2)C1c1cccs1)c1cc2ccccc2o1` (stereo not drawn), the cytotoxicity is -34.2% (inactive).

As for `CN(CC(=O)NCc1cccs1)S(=O)(=O)c1cccc2cccnc12`, the cytotoxicity is -9.8% (inactive).

On to `O=C(c1ccc2ccccc2c1)N1CCN(c2ccc(O)cc2)CC1`, for which the cytotoxicity is 50.3% (active).

For `Nc1c(C(=O)NCCN2CCOCC2)c2nc3ccccc3nc2n1CCc1ccccc1F`, the cytotoxicity was 0.5% (inactive).

For the molecule `COC(=O)c1[nH]c2cc(OC)c(OC)cc2c1NC(=O)c1cccc(OC)c1`, the cytotoxicity is -10.5% (inactive).

For the molecule `COC(=O)CSc1nnc(-c2ccccc2OC)o1`, the cytotoxicity was -25.6% (inactive).

For the molecule `CN1CCN(C(=O)CSc2nc(-c3cccs3)ccc2C#N)CC1`, the cytotoxicity was 15.3% (inactive).

As for `COc1ccc(Nc2cc(C)nc(-n3nc(C)cc3C)n2)cc1`, the cytotoxicity is 66.9% (active).

With `CC(C)c1nc2sc3c(SCC(=O)NCc4ccco4)ncnc3c2c2c1CCC2`, the cytotoxicity is 5.7% (inactive).

In the case of `COc1ccccc1-n1cnc2cc(NC(C)=O)ccc21`, the cytotoxicity is -8.6% (inactive).

Turning to `O=C(Cc1ccc(Cl)cc1)NCCN1CCCC1`, the cytotoxicity is 1.5% (inactive).

On to `CCc1cc2c(N3CCN(c4ccccc4)CC3)ncnc2s1`, for which the cytotoxicity is 75.1% (active).

With `NC(=O)c1ccccc1NS(=O)(=O)Cc1ccc(Cl)cc1`, the cytotoxicity was 0% (inactive).

Turning to `COc1ccc(-c2nnc(SCC(=O)Nc3cc(C)on3)n2C)cc1OC`, the cytotoxicity is -16.6% (inactive).

In the case of `Cc1csc(NC(=O)CSc2nc(C)cs2)n1`, the cytotoxicity is 3.7% (inactive).

In the case of `COc1cccc(CNC(=O)Cn2c(=O)oc3ccccc32)c1OC`, the cytotoxicity was -4.3% (inactive).

For `CCC(CC)C(=O)Nc1cc(=O)n(C)c(=O)n1C`, the cytotoxicity was -10.5% (inactive).

Regarding `O=C1Cc2ccccc2C(=O)N1CCc1ccccc1`, the cytotoxicity was -14.2% (inactive).

Consider `O=C(NCCN1CCOCC1)c1ccc(-c2ccccc2)cc1`, for which the cytotoxicity was 2.5% (inactive).

As to `CCN(CC)CCCNC(=O)Cn1ncc2c(=O)oc3ccc(C)cc3c21`, the cytotoxicity is 1.6% (inactive).

`Nc1nonc1C(=O)NC(c1ccccc1)c1ccccc1`: the cytotoxicity was 3.4% (inactive).

On to `CN(C)C(=O)N1CCN(C(=O)c2ccccc2Sc2ccccc2C#N)CC1`, for which the cytotoxicity was -6.6% (inactive).

On to `CCCn1c(NC(=O)C2CCN(S(=O)(=O)c3cccs3)CC2)nc2ccccc21`, for which the cytotoxicity is 8% (inactive).

On to `CN1Cc2c(N3CCOCC3)nc(SCc3ccccc3)c(C#N)c2CC1(C)C`, for which the cytotoxicity was 51.3% (active).

Turning to `Cc1ccc(CS(=O)(=O)Cc2ccc(C(=O)NCc3ccco3)o2)cc1`, the cytotoxicity was -21% (inactive).

For `O=C(Cn1c(=O)n(-c2cccc(Cl)c2)c(=O)n1CC(=O)N1CCCCC1)N1CCCCC1`, the cytotoxicity is 1% (inactive).

Take `O=C(c1cccc(F)c1)N1CCN(c2cccc(Cl)c2)CC1`: the cytotoxicity is 36.5% (inactive).

`CCn1ncc(C2=NOC(C(=O)NCc3ccc(Cl)cc3)C2)c1C` (stereo not drawn): the cytotoxicity was 65.1% (active).

Take `c1ccc(-n2c(-c3ccncc3)nnc2-c2ccco2)cc1`: the cytotoxicity was -33.8% (inactive).

Consider `O=C(CCCSc1nc2ccccc2s1)Nc1nccs1`, for which the cytotoxicity is -2.3% (inactive).

As for `COc1ccc(N2CCN(CC(=O)Nc3nnc(-c4ccccc4)s3)CC2)cc1`, the cytotoxicity is 50.3% (active).
